# Paper PMC7862700, “An all-to-all approach to the identification of sequence-specific readers for epigenetic DNA modifications on cytosine”
# Experiments:
# Assay in all cases: DAPPL (digital affinity profiling via proximity ligation, sequencing); 10 mM Tris-HCl pH 7.5, 50 mM NaCl, 1 mM DTT, 4% glycerol, room temperature, 30 min; GST-TFs on glutathione beads, 16-mer random dsDNA library, 0.1% formaldehyde crosslink after washing; high values mean tight binding
# FLI1 = target: T1, FLI1 (Homo sapiens, UniProt Q01543 1-452); conditions: protein: recombinant; tags: N-terminal GST; dsDNA, one strand shown
# T1 sequence: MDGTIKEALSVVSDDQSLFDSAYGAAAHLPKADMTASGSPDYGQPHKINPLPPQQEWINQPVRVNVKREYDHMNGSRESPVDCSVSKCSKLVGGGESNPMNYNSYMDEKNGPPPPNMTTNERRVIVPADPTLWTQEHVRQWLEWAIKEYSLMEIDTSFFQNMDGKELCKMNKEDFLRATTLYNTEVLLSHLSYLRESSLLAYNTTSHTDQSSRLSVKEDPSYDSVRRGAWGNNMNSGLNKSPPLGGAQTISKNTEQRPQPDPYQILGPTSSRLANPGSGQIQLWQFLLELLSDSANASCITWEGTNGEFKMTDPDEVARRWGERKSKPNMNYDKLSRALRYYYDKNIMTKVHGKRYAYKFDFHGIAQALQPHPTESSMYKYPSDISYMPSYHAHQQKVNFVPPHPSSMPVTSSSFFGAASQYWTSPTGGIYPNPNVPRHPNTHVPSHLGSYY
# Procedure, shortened: (§1)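 The binding signal reported is, for every hexamer, its read frequency for a factor over its read frequency for the tag-only sample. Reads came from pools of yeast-expressed, GST-fused human transcription factors on glutathione beads, barcoded with DNA and mixed with that sample, which were incubated with 200 nmole of a random double-stranded 16-mer DNA library in Tris/NaCl/DTT/glycerol buffer at room temperature for 30 min. After washing, the pools were crosslinked with 0.1% formaldehyde, proximity-ligated with BsaI/T4 ligase for 1 h at 37 °C, PCR-amplified and sequenced on an Illumina NextSeq500.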
# ELK1 = target: T2, ELK1 (Homo sapiens, UniProt P19419 1-428); conditions: protein: recombinant; tags: N-terminal GST; dsDNA, one strand shown
# T2 sequence: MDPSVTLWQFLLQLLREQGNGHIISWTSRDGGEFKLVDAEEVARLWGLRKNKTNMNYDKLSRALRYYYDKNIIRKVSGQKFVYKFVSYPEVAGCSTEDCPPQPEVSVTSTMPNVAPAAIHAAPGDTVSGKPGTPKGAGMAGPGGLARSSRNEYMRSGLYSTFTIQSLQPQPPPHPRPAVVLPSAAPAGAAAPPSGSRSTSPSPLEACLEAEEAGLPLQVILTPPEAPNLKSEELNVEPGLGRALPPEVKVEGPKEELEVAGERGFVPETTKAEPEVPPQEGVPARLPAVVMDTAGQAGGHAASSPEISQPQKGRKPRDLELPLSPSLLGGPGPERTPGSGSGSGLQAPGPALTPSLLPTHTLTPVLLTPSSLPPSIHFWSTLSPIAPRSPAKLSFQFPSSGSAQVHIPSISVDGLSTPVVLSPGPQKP
# Procedure, shortened: as §1
# GABPA = target: T3, GABPA (Homo sapiens, UniProt Q06546 1-454); conditions: protein: recombinant; tags: N-terminal GST; dsDNA, one strand shown
# T3 sequence: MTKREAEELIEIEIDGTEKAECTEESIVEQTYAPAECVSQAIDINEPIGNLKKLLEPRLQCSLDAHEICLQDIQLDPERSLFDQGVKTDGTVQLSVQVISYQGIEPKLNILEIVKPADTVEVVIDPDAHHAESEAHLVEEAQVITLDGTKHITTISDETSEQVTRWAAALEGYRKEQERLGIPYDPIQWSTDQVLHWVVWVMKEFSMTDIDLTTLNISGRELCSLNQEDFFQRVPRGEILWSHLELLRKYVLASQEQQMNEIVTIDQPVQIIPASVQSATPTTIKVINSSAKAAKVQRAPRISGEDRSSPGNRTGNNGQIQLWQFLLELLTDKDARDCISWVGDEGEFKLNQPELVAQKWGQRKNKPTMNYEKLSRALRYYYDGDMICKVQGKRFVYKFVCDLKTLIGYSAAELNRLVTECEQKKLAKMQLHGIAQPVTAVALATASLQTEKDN
# Procedure, shortened: as §1
# ERG = target: T4, ERG (Homo sapiens, UniProt P11308 1-479); conditions: protein: recombinant; tags: N-terminal GST; dsDNA, one strand shown
# T4 sequence: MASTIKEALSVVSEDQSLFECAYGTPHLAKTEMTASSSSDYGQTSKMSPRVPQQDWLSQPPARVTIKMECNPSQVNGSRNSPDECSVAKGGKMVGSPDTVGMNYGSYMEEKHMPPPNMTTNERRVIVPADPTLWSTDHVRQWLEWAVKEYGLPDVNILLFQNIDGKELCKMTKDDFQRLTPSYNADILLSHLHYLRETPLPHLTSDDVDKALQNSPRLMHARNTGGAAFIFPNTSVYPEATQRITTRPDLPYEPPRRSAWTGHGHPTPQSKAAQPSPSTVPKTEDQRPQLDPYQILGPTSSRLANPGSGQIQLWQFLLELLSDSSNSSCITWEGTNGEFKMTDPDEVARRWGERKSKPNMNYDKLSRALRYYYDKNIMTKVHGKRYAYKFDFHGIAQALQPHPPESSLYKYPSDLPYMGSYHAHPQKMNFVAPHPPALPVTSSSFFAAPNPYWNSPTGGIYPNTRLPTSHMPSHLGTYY
# Procedure, shortened: as §1
# ELF1 = ELF1 (Homo sapiens, UniProt P32519 1-619); conditions: protein: recombinant; tags: N-terminal GST; dsDNA, one strand shown
# Chain of ELF1 (P32519 whole entry): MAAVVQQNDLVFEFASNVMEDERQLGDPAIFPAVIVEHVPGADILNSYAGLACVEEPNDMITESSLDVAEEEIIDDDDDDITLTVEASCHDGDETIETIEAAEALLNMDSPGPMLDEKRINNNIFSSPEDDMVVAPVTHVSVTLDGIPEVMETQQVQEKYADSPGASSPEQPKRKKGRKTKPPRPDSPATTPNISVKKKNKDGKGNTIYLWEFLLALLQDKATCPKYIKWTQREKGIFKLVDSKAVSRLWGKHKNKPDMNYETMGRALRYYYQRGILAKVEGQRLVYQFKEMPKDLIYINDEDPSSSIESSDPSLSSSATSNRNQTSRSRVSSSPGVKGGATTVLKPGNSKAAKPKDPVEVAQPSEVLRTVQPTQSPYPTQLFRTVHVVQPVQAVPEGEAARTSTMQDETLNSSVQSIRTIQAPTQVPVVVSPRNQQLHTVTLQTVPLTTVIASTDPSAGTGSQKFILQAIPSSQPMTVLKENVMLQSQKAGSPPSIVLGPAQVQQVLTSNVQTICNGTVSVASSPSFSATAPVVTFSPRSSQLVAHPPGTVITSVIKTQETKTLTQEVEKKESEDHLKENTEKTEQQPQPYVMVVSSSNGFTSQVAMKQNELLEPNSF
# Procedure, shortened: as §1
# EHF = target: T5, EHF (Homo sapiens, UniProt Q9NZC4 1-300); conditions: protein: recombinant; tags: N-terminal GST; dsDNA, one strand shown
# T5 sequence: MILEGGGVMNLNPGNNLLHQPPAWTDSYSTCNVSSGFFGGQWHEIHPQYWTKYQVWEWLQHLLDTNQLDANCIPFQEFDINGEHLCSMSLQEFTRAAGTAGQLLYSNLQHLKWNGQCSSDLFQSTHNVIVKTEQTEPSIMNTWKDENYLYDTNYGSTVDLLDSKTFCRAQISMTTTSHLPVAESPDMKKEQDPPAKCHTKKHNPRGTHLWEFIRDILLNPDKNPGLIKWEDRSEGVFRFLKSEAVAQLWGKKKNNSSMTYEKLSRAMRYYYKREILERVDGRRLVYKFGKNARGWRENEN
# Procedure, shortened: as §1
# SPI1 = SPI1 (Homo sapiens, UniProt P17947 1-270); conditions: protein: recombinant; tags: N-terminal GST; dsDNA, one strand shown
# Procedure, shortened: as §1
# SPIB = SPIB (Homo sapiens, UniProt Q01892 1-262); conditions: protein: recombinant; tags: N-terminal GST; dsDNA, one strand shown
# Chain of SPIB (Q01892 whole entry): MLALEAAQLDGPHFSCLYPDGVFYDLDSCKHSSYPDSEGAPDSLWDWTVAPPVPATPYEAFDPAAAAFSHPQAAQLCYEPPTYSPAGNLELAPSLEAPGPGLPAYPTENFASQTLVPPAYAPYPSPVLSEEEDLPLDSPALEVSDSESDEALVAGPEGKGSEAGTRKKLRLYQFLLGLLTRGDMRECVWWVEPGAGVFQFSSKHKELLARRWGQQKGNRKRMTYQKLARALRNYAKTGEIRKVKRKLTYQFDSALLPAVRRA
# Procedure, shortened: as §1
# ELK3 = target: T6, ELK3 (Homo sapiens, UniProt P41970 1-407); conditions: protein: recombinant; tags: N-terminal GST; dsDNA, one strand shown
# T6 sequence: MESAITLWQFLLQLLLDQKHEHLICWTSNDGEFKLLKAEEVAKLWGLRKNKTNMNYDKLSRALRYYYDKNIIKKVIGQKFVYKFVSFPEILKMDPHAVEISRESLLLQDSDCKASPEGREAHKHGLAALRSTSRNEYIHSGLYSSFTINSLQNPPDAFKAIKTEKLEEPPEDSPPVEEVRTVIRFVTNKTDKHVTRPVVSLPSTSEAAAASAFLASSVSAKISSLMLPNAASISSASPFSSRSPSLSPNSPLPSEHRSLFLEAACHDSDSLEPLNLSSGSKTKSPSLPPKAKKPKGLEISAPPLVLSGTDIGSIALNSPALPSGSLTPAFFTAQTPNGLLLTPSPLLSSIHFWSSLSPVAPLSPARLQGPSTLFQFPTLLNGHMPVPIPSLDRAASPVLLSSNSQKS
# Procedure, shortened: as §1
# FEV = target: T7, FEV (Homo sapiens, UniProt Q99581 1-238); conditions: protein: recombinant; tags: N-terminal GST; dsDNA, one strand shown
# T7 sequence: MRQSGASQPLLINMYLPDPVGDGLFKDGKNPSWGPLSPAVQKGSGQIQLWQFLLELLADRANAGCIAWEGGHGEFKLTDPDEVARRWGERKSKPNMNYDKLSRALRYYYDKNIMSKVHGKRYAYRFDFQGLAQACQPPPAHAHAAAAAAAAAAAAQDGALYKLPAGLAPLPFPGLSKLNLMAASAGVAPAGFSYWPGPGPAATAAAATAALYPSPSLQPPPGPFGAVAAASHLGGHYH
# Procedure, shortened: as §1
# ETV5 = ETV5 (Homo sapiens, UniProt P41161 1-510); conditions: protein: recombinant; tags: N-terminal GST; dsDNA, one strand shown
# Chain of ETV5 (P41161 whole entry): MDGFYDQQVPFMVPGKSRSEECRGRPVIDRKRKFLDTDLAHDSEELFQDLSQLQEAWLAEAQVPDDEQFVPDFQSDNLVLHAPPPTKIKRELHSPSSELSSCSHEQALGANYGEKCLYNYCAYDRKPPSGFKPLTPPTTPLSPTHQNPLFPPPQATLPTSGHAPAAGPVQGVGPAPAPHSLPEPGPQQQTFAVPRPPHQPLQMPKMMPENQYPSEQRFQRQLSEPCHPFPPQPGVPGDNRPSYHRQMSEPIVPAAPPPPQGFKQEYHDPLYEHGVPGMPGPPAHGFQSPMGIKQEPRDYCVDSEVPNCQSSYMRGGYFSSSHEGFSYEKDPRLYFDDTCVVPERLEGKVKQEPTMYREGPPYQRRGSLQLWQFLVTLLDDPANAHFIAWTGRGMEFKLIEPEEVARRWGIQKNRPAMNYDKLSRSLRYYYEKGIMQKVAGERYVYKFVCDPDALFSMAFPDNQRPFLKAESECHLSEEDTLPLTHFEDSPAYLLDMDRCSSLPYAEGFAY
# Procedure, shortened: as §1
# HSF1 = HSF1 (Homo sapiens, UniProt Q00613 1-529); conditions: protein: recombinant; tags: N-terminal GST; chain copies: 3; dsDNA, one strand shown
# Chain of HSF1 (Q00613 whole entry): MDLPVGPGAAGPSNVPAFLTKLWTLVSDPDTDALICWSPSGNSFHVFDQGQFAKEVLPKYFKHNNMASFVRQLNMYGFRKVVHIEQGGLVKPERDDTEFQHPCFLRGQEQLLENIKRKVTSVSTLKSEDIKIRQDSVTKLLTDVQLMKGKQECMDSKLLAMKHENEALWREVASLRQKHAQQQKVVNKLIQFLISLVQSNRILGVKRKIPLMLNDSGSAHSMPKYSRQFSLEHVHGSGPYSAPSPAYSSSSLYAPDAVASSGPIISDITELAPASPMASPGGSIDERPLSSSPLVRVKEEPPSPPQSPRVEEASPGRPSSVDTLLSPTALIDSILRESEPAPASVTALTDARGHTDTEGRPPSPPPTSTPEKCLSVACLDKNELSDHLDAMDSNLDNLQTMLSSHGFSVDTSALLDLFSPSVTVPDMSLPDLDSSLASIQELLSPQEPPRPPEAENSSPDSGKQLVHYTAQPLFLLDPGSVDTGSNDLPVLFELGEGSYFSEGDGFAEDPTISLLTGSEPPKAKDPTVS
# Procedure, shortened: as §1
# SPIC = target: T8, SPIC (Homo sapiens, UniProt Q8N5J4 1-248); conditions: protein: recombinant; tags: N-terminal GST; dsDNA, one strand shown
# T8 sequence: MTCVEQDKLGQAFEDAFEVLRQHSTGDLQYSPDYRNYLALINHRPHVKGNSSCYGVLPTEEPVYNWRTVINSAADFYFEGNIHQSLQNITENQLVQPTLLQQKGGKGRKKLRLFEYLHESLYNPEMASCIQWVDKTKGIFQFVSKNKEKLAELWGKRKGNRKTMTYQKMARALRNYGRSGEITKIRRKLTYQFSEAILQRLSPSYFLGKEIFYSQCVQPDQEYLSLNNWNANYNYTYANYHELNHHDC
# Procedure, shortened: as §1
# ELF4 = ELF4 (Homo sapiens, UniProt Q99607 1-663); conditions: protein: recombinant; tags: N-terminal GST; dsDNA, one strand shown
# Chain of ELF4 (Q99607 whole entry): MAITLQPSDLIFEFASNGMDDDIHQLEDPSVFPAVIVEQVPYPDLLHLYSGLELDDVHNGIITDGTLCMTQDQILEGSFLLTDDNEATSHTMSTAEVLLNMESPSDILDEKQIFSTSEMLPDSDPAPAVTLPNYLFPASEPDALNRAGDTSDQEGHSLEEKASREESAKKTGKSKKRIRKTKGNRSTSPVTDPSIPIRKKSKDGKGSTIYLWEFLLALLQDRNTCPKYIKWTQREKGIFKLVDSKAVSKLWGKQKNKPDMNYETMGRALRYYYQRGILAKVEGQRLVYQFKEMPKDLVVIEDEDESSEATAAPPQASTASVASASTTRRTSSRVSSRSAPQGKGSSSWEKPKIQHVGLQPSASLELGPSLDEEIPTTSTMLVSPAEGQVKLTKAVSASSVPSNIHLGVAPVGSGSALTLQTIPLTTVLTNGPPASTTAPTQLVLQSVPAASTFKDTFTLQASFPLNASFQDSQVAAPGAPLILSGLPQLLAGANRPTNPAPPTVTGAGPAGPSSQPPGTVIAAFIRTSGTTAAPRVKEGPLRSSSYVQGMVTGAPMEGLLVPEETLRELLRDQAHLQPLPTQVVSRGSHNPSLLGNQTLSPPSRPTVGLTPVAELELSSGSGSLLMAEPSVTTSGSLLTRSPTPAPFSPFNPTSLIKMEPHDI
# Procedure, shortened: as §1
# ELK4 = target: T9, ELK4 (Homo sapiens, UniProt P28324-2 1-405); conditions: protein: recombinant; tags: N-terminal GST; dsDNA, one strand shown
# T9 sequence: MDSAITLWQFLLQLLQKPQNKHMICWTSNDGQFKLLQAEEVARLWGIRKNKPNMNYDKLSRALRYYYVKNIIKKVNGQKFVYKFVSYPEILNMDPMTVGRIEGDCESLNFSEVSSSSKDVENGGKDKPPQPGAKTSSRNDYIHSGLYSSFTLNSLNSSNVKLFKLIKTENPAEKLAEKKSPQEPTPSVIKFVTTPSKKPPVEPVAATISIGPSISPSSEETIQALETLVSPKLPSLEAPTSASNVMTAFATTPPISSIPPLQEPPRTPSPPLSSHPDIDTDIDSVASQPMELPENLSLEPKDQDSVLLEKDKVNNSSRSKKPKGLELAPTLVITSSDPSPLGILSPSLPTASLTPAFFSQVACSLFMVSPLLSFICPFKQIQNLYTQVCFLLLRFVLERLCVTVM
# Procedure, shortened: as §1
# ETV2 = target: T10, ETV2 (Homo sapiens, UniProt O00321 1-342); conditions: protein: recombinant; tags: N-terminal GST; dsDNA, one strand shown
# T10 sequence: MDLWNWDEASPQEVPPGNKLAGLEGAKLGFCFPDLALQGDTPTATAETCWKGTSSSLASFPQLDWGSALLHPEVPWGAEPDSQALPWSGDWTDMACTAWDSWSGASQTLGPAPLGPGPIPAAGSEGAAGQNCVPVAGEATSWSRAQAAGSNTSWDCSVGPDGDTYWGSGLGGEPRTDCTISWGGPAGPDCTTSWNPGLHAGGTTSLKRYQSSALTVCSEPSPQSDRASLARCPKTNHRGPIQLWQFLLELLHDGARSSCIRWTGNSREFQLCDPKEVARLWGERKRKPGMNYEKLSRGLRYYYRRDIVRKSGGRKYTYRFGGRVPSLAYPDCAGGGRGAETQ
# Procedure, shortened: as §1
# CRX = CRX (Homo sapiens, UniProt O43186 1-299); conditions: protein: recombinant; tags: N-terminal GST; dsDNA, one strand shown
# Chain of CRX (O43186 whole entry): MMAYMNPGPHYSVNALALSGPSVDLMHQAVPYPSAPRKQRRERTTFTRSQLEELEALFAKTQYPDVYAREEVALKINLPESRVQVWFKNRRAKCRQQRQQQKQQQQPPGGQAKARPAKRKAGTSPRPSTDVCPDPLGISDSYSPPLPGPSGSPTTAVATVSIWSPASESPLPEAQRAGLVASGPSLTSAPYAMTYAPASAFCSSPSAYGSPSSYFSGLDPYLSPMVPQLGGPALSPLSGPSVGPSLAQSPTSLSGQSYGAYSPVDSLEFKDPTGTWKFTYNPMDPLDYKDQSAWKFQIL
# Procedure, shortened: as §1
# ETV1 = ETV1 (Homo sapiens, UniProt P50549 1-477); conditions: protein: recombinant; tags: N-terminal GST; dsDNA, one strand shown
# Chain of ETV1 (P50549 whole entry): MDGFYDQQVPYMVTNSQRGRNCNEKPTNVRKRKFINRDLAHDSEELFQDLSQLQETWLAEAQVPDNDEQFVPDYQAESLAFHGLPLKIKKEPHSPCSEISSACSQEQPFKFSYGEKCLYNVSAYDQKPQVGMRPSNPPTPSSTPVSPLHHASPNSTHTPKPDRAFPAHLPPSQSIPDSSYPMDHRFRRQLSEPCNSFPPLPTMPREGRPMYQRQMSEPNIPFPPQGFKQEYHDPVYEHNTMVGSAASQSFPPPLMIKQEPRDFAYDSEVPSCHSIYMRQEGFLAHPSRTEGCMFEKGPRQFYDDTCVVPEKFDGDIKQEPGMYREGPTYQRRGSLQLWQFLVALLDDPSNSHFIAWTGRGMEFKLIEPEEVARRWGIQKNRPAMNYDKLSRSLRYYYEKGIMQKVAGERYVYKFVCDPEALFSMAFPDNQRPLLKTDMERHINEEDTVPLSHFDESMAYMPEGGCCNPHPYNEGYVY
# Procedure, shortened: as §1
sequence,measurement,setting,value
ATCATA,binding signal,FLI1,"1.07 fold enrichment (6-mer frequency, TF over GST control)"
same,binding signal,ELK1,"1.06 fold enrichment (6-mer frequency, TF over GST control)"
same,binding signal,GABPA,"1.16 fold enrichment (6-mer frequency, TF over GST control)"
same,binding signal,ERG,"1.05 fold enrichment (6-mer frequency, TF over GST control)"
same,binding signal,ELF1,"1.12 fold enrichment (6-mer frequency, TF over GST control)"
same,binding signal,EHF,"1.03 fold enrichment (6-mer frequency, TF over GST control)"
same,binding signal,SPI1,"1.05 fold enrichment (6-mer frequency, TF over GST control)"
same,binding signal,SPIB,"1.18 fold enrichment (6-mer frequency, TF over GST control)"
same,binding signal,ELK3,"1.09 fold enrichment (6-mer frequency, TF over GST control)"
same,binding signal,FEV,"1.07 fold enrichment (6-mer frequency, TF over GST control)"
same,binding signal,ETV5,"1.09 fold enrichment (6-mer frequency, TF over GST control)"
same,binding signal,HSF1,"1.16 fold enrichment (6-mer frequency, TF over GST control)"
same,binding signal,SPIC,"1.04 fold enrichment (6-mer frequency, TF over GST control)"
same,binding signal,ELF4,"1.08 fold enrichment (6-mer frequency, TF over GST control)"
same,binding signal,ELK4,"1.08 fold enrichment (6-mer frequency, TF over GST control)"
same,binding signal,ETV2,"1.16 fold enrichment (6-mer frequency, TF over GST control)"
same,binding signal,CRX,"1.39 fold enrichment (6-mer frequency, TF over GST control)"
same,binding signal,ETV1,"1.08 fold enrichment (6-mer frequency, TF over GST control)"
